Tcruzi prolif – T. cruzi proliferation inhibition | 5.9% of 77,000 active | T. cruzi beta-gal in NIH3T3, GalScreen luminescence, 90 h | inhibition, % at 8.34 µM;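 active means mean inhibition above about 93%, with at least 55% of replicates each passing it, limit read from the data, passing the limit was not always enough; inconclusive means only one of those two conditions holds; inactive means neither condition holds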
C diff growth – C. difficile growth inhibition; Clostridium difficile clinical isolate growth, OD600, 24 h; active compounds read low; 0.25% of 86,000 active; growth activity, negative = inhibition, % at 16 µg/mL (by protocol);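 active means mean growth activity at or below -80% and every replicate also at or below -80%; inconclusive means mean at or below -80% but some replicate above -80%; inactive means mean growth activity above -80%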;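 further: 0% = DMSO wells and -100% = levofloxacin 16 µg/mL wells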
Pf Dd2 inh – blocks growth of Plasmodium falciparum Dd2 parasites; P. falciparum Dd2 growth, SYBR Green, 72 h; active compounds read low; activity change, % at 10 µM; 2.3% of 94,000 active; AID 1159554; in the data active means activity change below about -80%; inconclusive means no clear call, values can overlap the other calls
* hit, by the source's call. Sampled rows, rich in hits. Any-hit rate of the full collection: about 6.7%.

`COc1ccc(S(=O)(=O)Nc2ccc3c(c2)C(=O)N([C@H](C)CO)C[C@H](C)[C@H](CN(C)S(=O)(=O)c2ccc(Cl)cc2)OCCCC[C@@H](C)O3)cc1` gave Tcruzi prolif 94, C diff growth 14 and Pf Dd2 inh -38.
CCC(=O)N(C)C[C@H]1Oc2cc(C#CC3CCCCC3)ccc2S(=O)(=O)N([C@@H](C)CO)C[C@H]1C was read as Tcruzi prolif 111, C diff growth 3 and Pf Dd2 inh -63.
Screening C[C@@H]1CN([C@@H](C)CO)S(=O)(=O)c2ccc(C#C[C@@H](C)O)cc2O[C@@H]1CN(C)Cc1ccc(-c2ccccc2)cc1 returned Tcruzi prolif 93, C diff growth 3 and Pf Dd2 inh -15.
For O=C(C[C@@H]1C[C@H]2c3cc(NC(=O)Nc4ccc(F)cc4)ccc3O[C@H]2[C@@H](CO)O1)NCC1CC1 the results were Tcruzi prolif -48, C diff growth -4 and Pf Dd2 inh 14.
For COc1ccc(S(=O)(=O)N(C)C[C@@H]2Oc3cc(C#CC4CCCCC4)ccc3S(=O)(=O)N([C@@H](C)CO)C[C@H]2C)cc1 the results were Tcruzi prolif 24 and Pf Dd2 inh -84*.
`CNC[C@@H]1Oc2cc(C#Cc3ccc(OC)cc3)ccc2S(=O)(=O)N([C@@H](C)CO)C[C@H]1C` gave Tcruzi prolif 85, C diff growth 3 and Pf Dd2 inh -85*.
For CO[C@@H]1CN(C)C(=O)c2ccc(NC(=O)Nc3ccccc3Cl)cc2OC[C@@H](C)N(C)C[C@H]1C the results were Tcruzi prolif -6 and Pf Dd2 inh -87*.
For COc1cccc(S(=O)(=O)N2CC[C@@H]3[C@H](CO)Nc4ccc(-c5ccc(C#N)cc5)cc4[C@@H]32)c1 the results were Tcruzi prolif 14, C diff growth -8 and Pf Dd2 inh 12.
`C[C@@H]1CCCCO[C@H](CN(C)Cc2ccncc2)[C@@H](C)CN([C@@H](C)CO)C(=O)c2cc(NC(=O)C3CCCCC3)ccc2O1` gave Tcruzi prolif 44, C diff growth 1 and Pf Dd2 inh -85*.
`COc1ccc2c3c(n(C)c2c1)[C@@H](CO)N(C(=O)Nc1ccccc1F)CC31CN(C)C1` gave Pf Dd2 inh 22.
For Cc1ccc(S(=O)(=O)N2CC[C@@H]3[C@H](CO)N(C)c4ccc(C#Cc5cccnc5)cc4[C@@H]32)cc1 the results were Tcruzi prolif 18, C diff growth -7 and Pf Dd2 inh -42.
For Cc1noc(C)c1S(=O)(=O)Nc1ccc2c(c1)C(=O)N([C@H](C)CO)C[C@H](C)[C@H](CN(C)S(=O)(=O)c1c(C)noc1C)OCCCC[C@H](C)O2 the results were C diff growth 1.
Screening COc1ccc(S(=O)(=O)N(C)C[C@H]2Oc3c(NC(=O)c4nc5ccccc5s4)cccc3C(=O)N([C@@H](C)CO)C[C@H]2C)cc1 returned Tcruzi prolif 16, C diff growth -1 and Pf Dd2 inh -61.
`Cc1ccccc1-c1ccc([C@H]2[C@@H](CO)N3CCCCN(C(=O)Nc4cccc(F)c4)C[C@H]23)cc1` gave Tcruzi prolif -28, C diff growth -98* and Pf Dd2 inh -38.
Screening COc1ccc2c3c(n(C)c2c1)[C@H](CO)NCC31CN(CC2CC2)C1 returned C diff growth 4 and Pf Dd2 inh 9.
For C[C@H](CO)N1C[C@H](C)[C@H](CN(C)Cc2ccc(C(F)(F)F)cc2)OCCCC[C@H](C)Oc2ccc(N(C)C)cc2C1=O the results were Tcruzi prolif 62, C diff growth 19 and Pf Dd2 inh -15.
CN1C(=O)c2cc(NC(=O)Cc3ccccc3)ccc2OC[C@H]2O[C@H](CC(=O)O)CC[C@@H]21 was read as Tcruzi prolif 13, C diff growth 10 and Pf Dd2 inh 8.
Screening C[C@H]1CN([C@@H](C)CO)C(=O)c2c(c3ccccc3n2C)-c2ccccc2CO[C@H]1CN(C)C(=O)Nc1ccccc1C(F)(F)F returned C diff growth 0 and Pf Dd2 inh -84*.
Screening COc1ccc(S(=O)(=O)N(C)C[C@H]2OCCCC[C@@H](C)Oc3ccc(NS(=O)(=O)c4ccc(Cl)cc4)cc3C(=O)N([C@H](C)CO)C[C@H]2C)cc1 returned C diff growth -2 and Pf Dd2 inh -90*.
For N#C[C@H]1[C@H](c2ccc(C#Cc3ccccc3F)cc2)[C@@H](CO)N1C(=O)C1CCCC1 the results were C diff growth 23 and Pf Dd2 inh -87*.
Screening C[C@@H]1CCCCO[C@@H](CN(C)Cc2ccccc2)[C@H](C)CN([C@@H](C)CO)C(=O)c2cc(NC(=O)c3ccncc3)ccc2O1 returned Tcruzi prolif 70, C diff growth -4 and Pf Dd2 inh 4.
`C[C@@H]1CN([C@H](C)CO)C(=O)c2cc(NC(=O)Nc3ccc(F)cc3)ccc2O[C@@H](C)CCCCO[C@H]1CN(C)C` gave Tcruzi prolif 40, C diff growth -1 and Pf Dd2 inh 2.
For COc1ccc2c3c([nH]c2c1)[C@H](CO)N(Cc1ccc(F)cc1)CC31CCN(C(C)=O)CC1 the results were C diff growth 5 and Pf Dd2 inh -89*.
For C[C@@H]1CN([C@H](C)CO)C(=O)c2cc(NC(=O)c3ccccc3)ccc2O[C@@H](C)CCCCO[C@@H]1CN(C)C(=O)Nc1cccc2ccccc12 the results were Tcruzi prolif 62, C diff growth 8 and Pf Dd2 inh -89*.
For Cc1ccc(S(=O)(=O)N(C)C[C@H]2OCCCC[C@H](C)Oc3ccc(NC(=O)c4ccccc4)cc3C(=O)N([C@H](C)CO)C[C@H]2C)cc1 the results were Tcruzi prolif 71 and Pf Dd2 inh -81*.
For CCC(=O)N(C)C[C@H]1Oc2cc(C#CC3CC3)ccc2S(=O)(=O)N([C@H](C)CO)C[C@@H]1C the results were Tcruzi prolif -11 and Pf Dd2 inh 0.
C[C@@H](NC(=O)C[C@@H]1C[C@@H]2c3cc(NC(=O)C4CCC4)ccc3O[C@@H]2[C@H](CO)O1)c1ccccc1 was read as Tcruzi prolif -2, C diff growth -25 and Pf Dd2 inh -26.
`C[C@@H]1CCCCO[C@@H](CN(C)C)[C@H](C)CN([C@@H](C)CO)C(=O)c2cc(NC(=O)Nc3ccc(F)cc3)ccc2O1` gave Tcruzi prolif 0, C diff growth 5 and Pf Dd2 inh 33.
For CC(C)C#Cc1ccc2c(c1)O[C@H](CN(C)C(=O)c1ccccc1)[C@H](C)CN([C@H](C)CO)S2(=O)=O the results were Tcruzi prolif 88, C diff growth 2 and Pf Dd2 inh -51.

Compound activity: PubChem, Broad Institute
